Source: PubChem (National Center for Advancing Translational Sciences (NCATS))
A selection: hits, their analogues and other compounds. The true share with any hit is near 19%.
HT1080 IDH1KD tx = qHTS for induction of synthetic lethality in tumor cells producing 2HG: qHTS for the HT-1080-IDH1KD cell line; Potency, µM (titrated, usually from 46.1 µM), without a hit: top-dose activity, negative = toxicity, most hits filed as cytotoxic; 2% of 360,000 active; HT-1080 IDH1 knockdown viability, ATP luminescence, 48 h; AID 686971, 2013;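 further: potency means the concentration at half of the fitted maximal effect; 0% = DMSO wells and -100% = cell-free medium wells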
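Luminescent ATP read-out (CellTiter-Glo, 10 min at room temperature) after 48 h compound exposure at 37 °C gave viability of IDH1-knockdown HT-1080 cells. Activity was normalised to DMSO and cell-free wells, then fitted as concentration-response curves.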
IL-1B inflam inh = qHTS for Inhibitors of Inflammasome Signaling: IL-1-beta AlphaLISA Primary Screen. THP-1 LPS/ATP IL-1B secretion, AlphaLISA, 16 h; active compounds read low. activity change, % at 57.5 µM. 4.7% of 360,000 active. AID 743279, 2014; in the data active means activity change below about -50%; inconclusive means mostly about -30% to -49%
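THP-1 cells pretreated 1 hr with compounds (up to 57.5 uM final), then stimulated with LPS (250 ng/mL final) plus ATP (1.25 mM final); secreted IL-1B measured by AlphaLISA after 16 hr, decreased signal indicating inhibition.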
HT1080NT lethal = qHTS for induction of synthetic lethality in tumor cells producing 2HG: qHTS for the HT-1080-NT fibrosarcoma cell line; HT-1080-NT fibrosarcoma viability, CellTiter-Glo ATP luminescence, 48 h; Potency, µM (top dose mostly 46.1 µM), for the others: top-dose activity, negative = less viability, hits mostly cytotoxic; 1.6% of 360,000 active; AID 686970, 2013;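 further: NT is the 2HG producing partner of a matched IDH1 knockdown line; potency means the concentration at half of the fitted maximal effect; 0% = DMSO-treated cells and -100% = media-only wells without cells; nearly all actives have a fitted effect of over 55% in size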
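750 cells/well, RPMI + 5% FBS; 2 h settle, compound pin-transfer, 48 h at 37 degrees C. CellTiter-Glo 10 min RT, luminescence. Normalized to DMSO and media-only wells.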
TDP1 cell CPT = qHTS for Inhibitors of human tyrosyl-DNA phosphodiesterase 1 (TDP1): qHTS in cells in presence of CPT. chicken DT40 Tdp1-/-;hTDP1 cells + 20 nM CPT, ATP luminescence, 48 h. Potency, µM (highest dose often 46.2 µM), inactives show at the highest dose activity change, negative = growth inhibition, most hits filed as inhibitors. 12% of 420,000 active. AID 686979, 2013; further: potency means the concentration at half of the fitted maximal effect; nearly all actives have a fitted effect of over 55% in size
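Chicken DT40 Tdp1-/- cells complemented with human TDP1, 400 cells/well, exposed to compounds plus 20 nM camptothecin for at least 48 h at 37 C; viability read as ATP content by CellTiter-Glo luminescence.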
TDP1 cell noCPT = qHTS for Inhibitors of human tyrosyl-DNA phosphodiesterase 1 (TDP1): qHTS in cells in absence of CPT; DT40 Tdp1-/- hTDP1 cells, no CPT, ATP luminescence, 48 h; Potency, µM (doses to about 46.2 µM), for inactives: at the top dose activity change, negative = growth inhibition, most hits filed as inhibitors; 15% of 420,000 active; AID 686978, 2013; further: potency means the concentration at half of the fitted maximal effect; nearly all actives have a fitted effect of over 55% in size
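No-CPT arm: Tdp1-/-;hTDP1 DT40 cells (400/well) plus compounds, incubated ≥48 hr at 37 °C. Readout CellTiter-Glo luminescence.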
ELG1 DNA repair = qHTS screen for small molecules that inhibit ELG1-dependent DNA repair in human embryonic kidney (HEK293T) cells expressing luciferase-tagged ELG1. HEK293T ELG1-luciferase reporter, luminescence, 16 h; DNA damage induced by 5-fluorouridine. Potency, µM (highest dose often 46.1 µM), for inactives: at the highest dose activity change, negative = inhibition, hits mostly inhibitors. 2.3% of 330,000 active. AID 504467, 2011; further: potency means the concentration at half of the fitted maximal effect; nearly all actives have a fitted effect of over 55% in size
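5-Fluorouridine DNA damage + compound/DMSO, 2,000 cells/well, 16 h, 37 °C/5% CO2. ONE-Glo, 30 min RT, luminescence. Readout = decrease in reporter signal.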
* hit, by the source's call; ? = inconclusive; . = no result given; [ ] = remark or other dose. Unless noted, the call rests on the fitted dose curve; in most records, active means well fitted curve in the direction sought with a large enough effect; inconclusive means small, poorly fitted or top-dose-only effect, or another doubt; inactive means no such curve, though single readings can be large; an effect the other way counts as inactive or inconclusive. Unless noted, on the % scale 0 is the no-effect control and ±100 the full control effect.

SMILES | HT1080 IDH1KD tx | IL-1B inflam inh | HT1080NT lethal | TDP1 cell CPT | TDP1 cell noCPT | ELG1 DNA repair
Cc1ccc(-n2c(C)cc(C(=O)Cn3nc(C(=O)O)c4ccccc4c3=O)c2C)cc1 | ? | 2.2 | -26.1% | ? | ? | 19.3%
CCOc1cc(/C=C2/COc3ccccc3C2=O)ccc1OCC(=O)N(C)C | ? | -15.7 | ? | ? | ? | ?
Cc1nc2ccccc2c(=O)n1NC(=O)Cc1ccc([N+](=O)[O-])cc1 | 11.5% | 28.8 | 9.7% | 2.6% | -4.0% | ?
COc1cc(C(=O)Nc2ccccc2OCc2cc(=O)n3c(C)csc3n2)cc(OC)c1OC | . | . | . | -24.1% | -27.5% | .
CCN(CC)CCn1c(=N)n(CC(=O)c2ccc(Br)s2)c2ccccc21 | 23.1µM* | . | 23.1µM* | 5.8µM* | 7.31µM* | ?
Cc1cnc(C)c(-c2cccc3c2OC(CNC(=O)C[C@@H]2C[C@@H](C)NC(=S)N2)C3)n1 (stereo not given in full) | . | . | . | 1.6%[9.04 µM] | 0.1% | .
Cc1cn2c(=O)cc(COC(=O)c3ccc(NC(=O)c4ccccc4C)cc3)nc2s1 | . | . | . | -2.7% | -12.1% | .
COc1ccc(N2CCN(CC(=O)Nc3c(C)cccc3C)CC2)cc1 | 4.1% | 7.2 | 0.8% | ? | ? | .
Cc1ccc(C(=O)CC2(O)C(=O)N(C)c3ccc(Br)cc32)c(C)c1 (stereo not given) | 5.7% | -3.6 | 2.5% | ? | -26.0% | -5.1%
COc1ncccc1C(=O)N1CCOc2ccc(C(O)C(c3ccccc3)c3ccccc3)cc2C1 (stereo not given) | . | . | . | -5.3%[9.04 µM] | ? | .
Cc1nc2ccccc2n1CC(=O)NC1CCCCCC1 | ? | 0.0 | ? | 11.6µM* | 13µM* | 14.6µM*
Cc1cc([N+](=O)[O-])ccc1NC(=O)Nc1ccccc1F | -12.9% | -99.4* | -1.0% | ? | ? | ?
COc1ccc(CNC(=O)c2csc(Cc3ccccc3)n2)cc1 | -0.9% | -10.5 | -9.1% | -2.6% | -26.1% | ?
COc1cccc(C2NC(=O)NC(C)=C2C(=O)Nc2ccc(C)cc2)c1OC (stereo not given) | 12.7%[9.24 µM] | 9.8 | 5.1% | 4.1% | 11.2% | ?
CC(=O)c1cccc(OC(=O)Oc2cccc(C(C)=O)c2)c1 | -10.0% | 2.4 | -7.2% | ? | -36.4% | .
COc1cccc(CNCCc2c[nH]c3ccccc23)c1OCc1ccccc1 | 16.4µM* | . | 20.6µM* | 7.31µM* | 9.2µM* | -21.2%
Cc1cccc(NC(=O)CN2CCN(C(=O)c3cccc(-n4cnnn4)c3)CC2)c1C | -9.1% | -11.4 | -4.4% | ? | -19.9% | 11.7%
COc1ccc2c(c1)-c1nc(NC(=O)c3ccco3)sc1CC2 | 8.9% | -5.7 | 9.7% | ? | 14.6µM* | ?
COc1ccc(-c2cc(C(F)(F)F)nc(N3CCN(C)CC3)n2)cc1 | ? | -65.0* | ? | ? | 16.4µM* | ?
Oc1ccc(/C=C/c2ccc3cccc(O)c3n2)cc1Br | -20.0% | 37.7 | ? | ? | ? | ?
O=C(CSc1ncnc2c1nnn2-c1ccc(F)cc1)NCc1ccco1 | -3.0% | -3.7 | -6.1% | ? | 14.6µM* | ?
COc1cc(-c2nc(-c3ccc4c(c3)[nH]c(=O)n4C)no2)cc(OC)c1OC | . | . | . | -15.7% | -13.5% | .
COCCN(Cc1nc2ccccc2c(=O)[nH]1)C(=O)c1cccc(S(=O)(=O)N2CCCC2)c1 | -4.1% | 30.9 | 6.3% | ? | -4.3% | -10.0%
CCOc1ccccc1CNC(=O)c1cnn(-c2ccc(C)cc2)c1-n1cccc1 | . | . | . | ? | 20.6µM* | .
COc1ccc(C(=O)Nc2ccc(-c3nc4ccccc4s3)c(Cl)c2)cc1Cl | . | . | . | -21.9% | -13.4% | .
SMILES | HT1080 IDH1KD tx | IL-1B inflam inh | HT1080NT lethal | TDP1 cell CPT | TDP1 cell noCPT | ELG1 DNA repair
O=C1CC(c2ccccc2O)Oc2ccc(O)cc21 (stereo not given) | . | . | . | -11.0% | -20.4% | .
CC1(C)CC2CC(C)(CN2C(=O)c2ccccc2)C1 (stereo not given) | 1.0% | 25.3 | 1.8% | 16.4µM* | -23.4% | -7.4%
CC(C)(C)N1C(=O)[C@H]2[C@@H](c3ccc(Br)cc3)N3C(=O)N(c4cccc(Br)c4)C(=O)[C@@]3(Cc3ccccc3)[C@H]2C1=O | 1.4% | -8.2 | 0.0% | ? | 8.2µM* | 35.8%
COc1ccc(C(=O)N2CCC3(CC2)CCN(c2cccc(-c4ccccc4)c2)CC3)cc1 | . | . | . | 0.116µM* | 0.231µM* | .
COC(=O)c1ccccc1N=Nc1c(N)n[nH]c1N | -0.1% | -60.0* | 2.9% | -0.8% | -18.7% | 6.4%
COc1ccc(OC)c2sc(N(Cc3cccnc3)C(=O)c3ccco3)nc12 | . | . | . | ? | 20.6µM* | .
c1ccc(NC2=NCCCCS2)cc1 | -4.6% | 12.4 | 0.9% | -25.5% | -4.4% | ?
COc1ccc(OC)c(-c2csc(NC(=O)C3CSC4(C)CCC(=O)N34)n2)c1 (stereo not given) | -6.0% | -54.8* | -3.5% | ? | ? | -18.3%
CCOc1ccc(Br)cc1S(=O)(=O)Nc1ccc(Cl)c(S(=O)(=O)N(C)C)c1 | 0.5% | 3.2 | 0.6% | -27.7% | ? | 2.7%
CC(C)=CCc1c2c(c3occ(-c4ccc(O)c(O)c4)c(=O)c3c1O)C=CC(C)(C)O2 | ? | -61.6* | ? | 1.3µM* | 1.46µM* | .
COc1ccc(S(=O)(=O)Nc2nnc(Cc3ccc(OC)c(OC)c3)s2)cc1 | 9.7% | 6.8 | -6.0% | 3.7% | 1.3% | -14.4%
O=C(Nc1cccc(Cl)c1)N(Cc1nc2ccccc2c(=O)[nH]1)Cc1cccs1 | -11.5% | ? | -2.8% | 23.1µM* | 23.1µM* | ?
O=C(Nc1ccc(N2CCCCC2)c(S(=O)(=O)Nc2ccccc2Cl)c1)c1cccnc1 | -28.8% | ? | -0.5% | -28.4% | ? | 18.3µM*
O=C(c1ccco1)N1CCC2(CCCN(c3ccncc3)C2)CC1 | . | . | . | -10.4% | -27.9% | .
CCOc1cc(C(=O)NCCCNC(=O)c2cc(OCC)c(OCC)c(OCC)c2)cc(OCC)c1OCC | 7.0% | 44.4 | 5.9% | -25.4% | -24.2% | .
O=C(NCCOC(=O)c1ccccc1)c1ccc([N+](=O)[O-])cc1 | 5.6% | 27.1 | 0.5% | ? | -31.1% | 4.6%
